Measured values reported in PubChem BioAssay.
Active and inactive are the calls of the source. Unless noted, how the calls were made is not given here.

Assays:
[1] = anti-His antibody binders, primary screen, artefact control for SMM control protein annotation, biochemical, small-molecule microarray, 635 nm fluorescence (AID 1128); details: anti-His Alexa647 antibody binding, higher = more signal;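 further: score merges feature fluorescence with signal-to-noise for each printed compound spot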
[2] = system: Human papillomavirus type 1a E7 protein (residues 1-88); experiment: HPV1a E7 small-molecule binders, primary screen, biochemical, small-molecule microarray, residues 1-88, 635 nm (AID 1129); details: small-molecule microarray binding, fluorescence 635 nm; higher = more signal
[3] = target: Focal adhesion kinase 1 (Homo sapiens) (UniProt Q05397); experiment: small-molecule microarray binders of FAK, primary screen, biochemical, 635/667 nm fluorescence, BSA, DTT (AID 1130); details: PTK2 binding, 635 nm fluorescence, higher = more signal;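 further: composite of spot emission at 667 nm and signal to noise over triplicate slides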
Focal adhesion kinase 1 (Homo sapiens), sequence (Q05397 whole entry, looked up): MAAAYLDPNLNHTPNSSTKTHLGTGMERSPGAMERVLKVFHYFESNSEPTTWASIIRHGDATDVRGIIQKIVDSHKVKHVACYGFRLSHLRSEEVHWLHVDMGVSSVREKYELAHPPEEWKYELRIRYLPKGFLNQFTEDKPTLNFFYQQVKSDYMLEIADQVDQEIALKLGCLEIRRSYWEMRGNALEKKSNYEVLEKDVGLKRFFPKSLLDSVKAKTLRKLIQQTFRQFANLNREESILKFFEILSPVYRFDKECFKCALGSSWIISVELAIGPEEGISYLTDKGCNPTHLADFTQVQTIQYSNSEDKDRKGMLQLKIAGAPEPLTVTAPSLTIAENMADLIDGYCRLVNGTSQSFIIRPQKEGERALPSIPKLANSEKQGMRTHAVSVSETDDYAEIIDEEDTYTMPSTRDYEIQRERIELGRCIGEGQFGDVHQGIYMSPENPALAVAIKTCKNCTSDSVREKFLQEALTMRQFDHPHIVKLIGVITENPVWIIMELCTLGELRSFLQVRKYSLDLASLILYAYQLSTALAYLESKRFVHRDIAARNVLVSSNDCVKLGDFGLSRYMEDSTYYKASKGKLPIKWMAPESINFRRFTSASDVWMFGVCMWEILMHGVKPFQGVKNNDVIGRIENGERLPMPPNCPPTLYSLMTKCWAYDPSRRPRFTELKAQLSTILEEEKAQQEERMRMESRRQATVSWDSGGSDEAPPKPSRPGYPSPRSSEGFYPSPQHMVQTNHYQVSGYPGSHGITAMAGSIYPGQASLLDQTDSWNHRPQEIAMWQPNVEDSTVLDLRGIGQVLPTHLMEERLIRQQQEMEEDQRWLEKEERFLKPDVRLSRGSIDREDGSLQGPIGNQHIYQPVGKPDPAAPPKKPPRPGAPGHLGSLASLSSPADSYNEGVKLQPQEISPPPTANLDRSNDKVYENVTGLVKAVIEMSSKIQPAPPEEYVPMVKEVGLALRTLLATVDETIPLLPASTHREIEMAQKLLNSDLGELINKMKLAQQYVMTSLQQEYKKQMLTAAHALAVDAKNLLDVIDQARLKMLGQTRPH

[4] = system: Fibrinogen (Alexa647-labelled); experiment: fibrinogen binders on compound microarrays, profiling panel, artefact control for SMM control-protein annotation, biochemical, small-molecule microarray, 635/667 nm fluorescence (AID 1131); details: fibrinogen-A647 binding fluorescence, higher = more signal;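 further: z-score merges 667 nm fluorescence with per-spot signal-to-noise over triplicate slides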
[5] = target: Follistatin (Homo sapiens) (UniProt P19883); experiment: follistatin binders on small-molecule microarrays, primary screen, biochemical, small-molecule microarray, 635/667 nm fluorescence (AID 1132); details: FST binding, 635 nm fluorescence, higher = more signal
Follistatin (Homo sapiens), sequence (P19883 whole entry, looked up): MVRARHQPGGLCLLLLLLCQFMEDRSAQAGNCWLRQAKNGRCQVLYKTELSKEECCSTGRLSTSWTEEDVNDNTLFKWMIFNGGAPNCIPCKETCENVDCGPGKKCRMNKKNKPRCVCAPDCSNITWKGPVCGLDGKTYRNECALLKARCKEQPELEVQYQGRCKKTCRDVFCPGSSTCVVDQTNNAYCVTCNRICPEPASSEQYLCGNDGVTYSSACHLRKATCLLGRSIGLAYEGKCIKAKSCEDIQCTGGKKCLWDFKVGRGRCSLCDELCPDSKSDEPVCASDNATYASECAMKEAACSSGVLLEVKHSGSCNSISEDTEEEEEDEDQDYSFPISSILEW

[6] = target: Fibroblast growth factor 2 (Homo sapiens) (UniProt P09038); experiment: FGF2 binders on small-molecule microarrays, primary screen, biochemical, small-molecule microarray, 635/667 nm fluorescence (AID 1133); details: small-molecule microarray binding, FGF2, fluorescence 635/667; higher = more signal
Fibroblast growth factor 2 (Homo sapiens), sequence (P09038 whole entry, looked up): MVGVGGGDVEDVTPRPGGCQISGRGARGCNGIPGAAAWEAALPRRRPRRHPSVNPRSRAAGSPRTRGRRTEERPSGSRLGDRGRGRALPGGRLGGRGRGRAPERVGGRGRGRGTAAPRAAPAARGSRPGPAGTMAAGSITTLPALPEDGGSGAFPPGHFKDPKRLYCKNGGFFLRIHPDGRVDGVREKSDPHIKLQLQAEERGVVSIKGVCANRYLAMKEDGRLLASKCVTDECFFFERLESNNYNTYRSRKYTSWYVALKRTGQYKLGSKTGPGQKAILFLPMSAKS

[7] = mitochondrial membrane potential change in A549 cells, profiling panel, cell-based, JC-1 fluorescence, basal, 24 h, 100 nL (AID 1138); details: higher = more signal;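 further: A549 lung adenocarcinoma cells under basal conditions with no added stimulus; test concentration not given here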
[8] = system: Lefty1; experiment: Lefty1 binders on small-molecule microarrays, primary screen, biochemical, small-molecule microarray, 635/667 nm fluorescence (AID 1139); details: small-molecule microarray binding, fluorescence 635/667; higher = more signal
[9] = system: wheat germ agglutinin (Triticum aestivum), Alexa647-labelled; experiment: wheat germ agglutinin binders on compound microarrays, profiling panel, artefact control for SMM control-protein annotation, biochemical, small-molecule microarray, 635/667 nm fluorescence (AID 1140); details: WGA-A647 binding, 635 nm fluorescence, higher = more signal;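 further: score merges 667 nm feature emission with signal to noise over triplicate slides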
[10] = target: Luciferin 4-monooxygenase (Photinus pyralis) (UniProt P08659); experiment: firefly luciferase enzyme inhibitors, primary screen, biochemical, luminescence, purified enzyme, 2006 set (AID 1141); details: SteadyGlo luminescence, 30 min, higher = more signal, called active from +8 up or from −8 down;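 further: cell-free assay with purified firefly luciferase at 100 ng per well in PBS; test concentration not given here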
Luciferin 4-monooxygenase (Photinus pyralis), sequence (P08659 whole entry, looked up): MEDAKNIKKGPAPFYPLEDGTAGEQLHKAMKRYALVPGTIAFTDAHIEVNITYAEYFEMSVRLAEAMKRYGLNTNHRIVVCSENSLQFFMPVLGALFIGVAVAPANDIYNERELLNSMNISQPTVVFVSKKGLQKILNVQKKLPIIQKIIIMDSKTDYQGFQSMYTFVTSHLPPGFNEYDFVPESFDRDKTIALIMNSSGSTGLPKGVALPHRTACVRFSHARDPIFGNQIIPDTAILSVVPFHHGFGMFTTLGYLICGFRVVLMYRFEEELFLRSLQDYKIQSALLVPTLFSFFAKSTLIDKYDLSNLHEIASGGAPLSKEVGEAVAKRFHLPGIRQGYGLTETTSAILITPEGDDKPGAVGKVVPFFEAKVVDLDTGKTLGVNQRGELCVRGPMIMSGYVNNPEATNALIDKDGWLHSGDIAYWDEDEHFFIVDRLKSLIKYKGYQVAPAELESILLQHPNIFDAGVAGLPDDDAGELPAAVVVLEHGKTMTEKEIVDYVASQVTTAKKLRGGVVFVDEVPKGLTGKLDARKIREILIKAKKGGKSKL

[11] = system: Wnt5a (protein binding on small-molecule microarray); experiment: Wnt5a binders on small-molecule microarray, primary screen, biophysical, 635/667 nm fluorescence (AID 1142); details: 635 nm fluorescence, higher = more signal;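 further: fluorescence read at 667 nm with signal to noise per printed feature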
[12] = cell viability in Huh7 cells, primary screen, cytotoxicity control for HCV replication inhibitor project, CellTiter-Glo luminescence, basal, 48 h (AID 1143); details: Huh7 HCV replicon, higher = more signal, called active from +8 up or from −8 down;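 further: Huh7 hepatoma cells carrying a hepatitis C replication reporter with no stimulus; test concentration not given here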
[13] = P. aeruginosa biofilm formation inhibitors, primary screen, PAO1 strain, BacTiter-Glo luminescence, LB-PBS (AID 1144); details: 12 h, higher = more signal
[14] = CREB reporter modulators without forskolin, primary screen, cell-based, PC12, CRE-LacZ reporter, unstimulated (AID 1145); details: no forskolin, luminescence, 4.5 h, higher = more signal, called active from +8 up or from −8 down
[15] = CREB reporter modulators under forskolin, primary screen, cell-based, PC12, CRE-LacZ reporter, forskolin-stimulated (AID 1146); details: luminescence, 4.5 h, higher = more signal, called active from +8 up or from −8 down;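 further: PC12 cells with 6xCRE LacZ reporter stimulated by forskolin 10 µM; beta-galactosidase reporter signal reflecting CREB driven transcription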
[16] = target: Streptavidin (Streptomyces avidinii) (UniProt P22629); experiment: streptavidin binders on small-molecule microarray, primary screen, artefact control for SMM compound annotation, biophysical, 635/667 nm fluorescence (AID 1147); details: streptavidin binding, higher = more signal;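 further: signal reflects streptavidin binding to arrayed compounds as a control protein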
Streptavidin (Streptomyces avidinii), sequence (P22629 whole entry, looked up): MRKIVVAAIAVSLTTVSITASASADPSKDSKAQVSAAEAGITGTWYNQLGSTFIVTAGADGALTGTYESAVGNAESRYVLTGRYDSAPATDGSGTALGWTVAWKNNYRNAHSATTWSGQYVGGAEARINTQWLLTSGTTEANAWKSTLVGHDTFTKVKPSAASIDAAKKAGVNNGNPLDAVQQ

[17] = small-molecule binders of probe aInhba, primary screen, biochemical, small-molecule microarray, 635/667 nm fluorescence (AID 1148); details: higher = more signal;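 further: score merges 667nm spot fluorescence with signal-to-noise for antibody binding to printed compounds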
[18] = target: Torsin-1A (Homo sapiens) (UniProt O14656); experiment: torsin A binders from cell lysate, primary screen, small-molecule microarray, wild-type, 635/667 nm (AID 1149); details: COS7 hTOR1A-WT lysate, 635 nm fluorescence, higher = more signal
Torsin-1A (Homo sapiens), sequence (O14656 whole entry, looked up): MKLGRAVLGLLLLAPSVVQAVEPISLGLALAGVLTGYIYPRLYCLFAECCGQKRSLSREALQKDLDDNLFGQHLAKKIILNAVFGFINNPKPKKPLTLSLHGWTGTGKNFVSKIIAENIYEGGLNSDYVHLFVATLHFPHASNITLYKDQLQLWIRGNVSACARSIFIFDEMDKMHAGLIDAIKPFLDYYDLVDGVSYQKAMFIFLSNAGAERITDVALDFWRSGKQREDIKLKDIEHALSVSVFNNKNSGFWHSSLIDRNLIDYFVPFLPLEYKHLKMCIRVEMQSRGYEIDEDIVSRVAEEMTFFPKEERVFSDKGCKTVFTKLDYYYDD

[19] = target: Torsin-1A (Homo sapiens) (UniProt O14656); experiment: small-molecule binders of mutant TOR1A in lysate, primary screen, cell lysate, small-molecule microarray, COS7 lysate, 635/667 nm fluorescence (AID 1150); details: COS7 hTOR1A mutant lysate, 635 nm fluorescence, higher = more signal;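 further: score pools 667 nm emission and signal to noise measuring lysate protein binding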
[20] = system: Sonic hedgehog protein (Shh); experiment: small-molecule binders of Shh protein, primary screen, biochemical, small-molecule microarray, 635/667 nm fluorescence (AID 1151); details: small-molecule microarray binding, 635 nm fluorescence; higher = more signal;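 further: Shh protein binding to compounds spotted on small-molecule microarray slides; score combines spot fluorescence intensity with signal-to-noise across triplicate slides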

Compound	composite z-score [1]	composite z-score [2]	composite z-score [3]	composite z-score [4]	composite z-score [5]	composite z-score [6]	z-score [7]	composite z-score [8]	composite z-score [9]	z-score [10]	composite z-score [11]	z-score [12]	z-score [13]	z-score [14]	z-score [15]	composite z-score [16]	composite z-score [17]	composite z-score [18]	composite z-score [19]	composite z-score [20]
C[C@H]1C2=C3C(CC[C@H]4C(OCc5ccc(F)cc5C(F)(F)F)OC[C@](C)([C@@H]34)N(C(=O)OC(C)(C)C)C2)C2COC(=O)OCC21 (stereo not given in full)	2.42	1.16	1.46	0.96	0.856	-1.5	1.75	-0.225	0.792	1.85 (inactive)	0.163	-1.13 (inactive)	-0.318 (inactive)	0.201 (inactive)	0.796 (inactive)	1.29	0.0992	0.639	0.988	-0.789
CCOc1cc(C(O)C2C=CC3C(=O)N(C4CCCCC4)C(=O)C3N2Nc2ccc(OC)cc2)ccc1O (stereo not given)	0.675	1.19	0.903	0.705	0.846	-0.0785	0.786	0.225	0.686	-0.0537 (inactive)	0.0751	-1.26 (inactive)	-0.855 (inactive)	0.276 (inactive)	-1.51 (inactive)	1.43	0.0808	0.705	1.17	-0.207
O=C1C[C@]2(c3ccc([N+](=O)[O-])cc3)C(=O)N(Cc3ccccc3)c3cc(CO)ccc3[C@H]2N1CC12CC3CC(CC(C3)C1)C2	-1.43	-0.835	-0.536	-1.28	-1.06	-0.653	-0.0834	-1.17	-0.786	-0.271 (inactive)	-0.186	0.349 (inactive)	0.435 (inactive)	-0.491 (inactive)	0.245 (inactive)	-1.04	-0.325	-0.659	0.263	-0.419
C[C@H]1C2=C3C(CC[C@H]4C(OCc5ccc(F)cc5C(F)(F)F)OC[C@](C)([C@@H]34)N(C(=O)OC(C)(C)C)C2)C(CO)C1CO (stereo not given in full)	0.0803	1.12	0.882	0.944	0.578	-1.89	1.31	-0.781	0.608	0.608 (inactive)	0.24	-2.85 (inactive)	0.36 (inactive)	0.779 (inactive)	0.677 (inactive)	1.38	-0.0214	0.28	0.222	-1.38
O=C1c2ccccc2[C@](Cc2ccccc2I)(C(=O)NCCN2CCOCC2)[C@H](c2ccc(CO)cc2)N1Cc1ccccc1	0.0765	1.2	0.964	0.598	1.26	0.146	0.803	0.98	0.458	-0.0588 (inactive)	0.265	-1.98 (inactive)	0.536 (inactive)	0.649 (inactive)	0.413 (inactive)	1.17	0.444	0.0373	0.802	1.21
